PREPL inhibitor: inhibits the human prolyl oligopeptidase-like enzyme; Q4J6C6; recombinant PREPL, fluorescence polarization activity-based probe; inhibition, % at 5.96 µM; 320,000 tested, 0.68% active; AID 2751; in the data active = inhibition above about 43%;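 note: 0% = enzyme with DMSO and 100% = wells lacking enzyme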
PP1 counter: counter-screen for PP5 inhibitors: inhibitors of human PP1-alpha | P62136 | purified PP1alpha, OMFP fluorescence | inhibition, % at 6.7 µM | 320,000 tested, 0.9% active;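 active = inhibition above the mean inhibition of all tested compounds plus 3 SD, computed separately for each screening campaign, cut at about 15% in these data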
ANO1 block: blocks the mouse calcium-activated chloride channel TMEM16A | HEK293 TMEM16A/YFP iodide influx fluorescence, ionomycin | 310,000 tested, 1.2% active | normalized B-score (activity score, 25-100; higher = stronger inhibition) at 10 µM;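 active = ratio plate-corrected score three or more library SD toward inhibition, starting fluorescence score within five deviations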;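 note: score derived from kinetic fluorescence span divided by baseline fluorescence per well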
ANO1 activ: activators or potentiators of mouse TMEM16A chloride channel; AID 623877; HEK293 TMEM16A/YFP-H148Q/I152L, iodide quench fluorescence; active compounds read low; 340,000 tested, 0.3% active; B-score at 10 µM; Q8BHY3;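 active = fluorescence-ratio B-score plate-corrected deviation score at least 3 library SD below zero, with starting fluorescence score within 5 deviations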;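 note: channel opened by trigger with iodide after compound preincubation; score built on the fluorescence ratio of max minus min over baseline; more negative score means more quench and so TMEM16A activation or potentiation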
FID counter: displaces DNA intercalator in HCV helicase counter-screen | DNA fluorescent intercalator displacement, fluorescence | inhibition, % at 7.9 µM | 290,000 tested, 0.17% active | AID 1845; in the data active = inhibition above about 37%;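 note: 0% = vehicle and 100% = reference compound; higher means more ethidium bromide displaced from hairpin DNA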
PP5 inh: blocks human protein phosphatase 5 activity | P53041 | purified PP5c, OMFP substrate fluorescence | 320,000 tested, 0.18% active | inhibition, % at 6.7 µM;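 active = inhibition above the campaign's mean inhibition across all tested compounds plus 3 SD, cut at about 9.5% in these data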;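 note: 0% = DMSO only and 100% = 100 µM cantharidin control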
Target sequence (P53041 whole entry, looked up): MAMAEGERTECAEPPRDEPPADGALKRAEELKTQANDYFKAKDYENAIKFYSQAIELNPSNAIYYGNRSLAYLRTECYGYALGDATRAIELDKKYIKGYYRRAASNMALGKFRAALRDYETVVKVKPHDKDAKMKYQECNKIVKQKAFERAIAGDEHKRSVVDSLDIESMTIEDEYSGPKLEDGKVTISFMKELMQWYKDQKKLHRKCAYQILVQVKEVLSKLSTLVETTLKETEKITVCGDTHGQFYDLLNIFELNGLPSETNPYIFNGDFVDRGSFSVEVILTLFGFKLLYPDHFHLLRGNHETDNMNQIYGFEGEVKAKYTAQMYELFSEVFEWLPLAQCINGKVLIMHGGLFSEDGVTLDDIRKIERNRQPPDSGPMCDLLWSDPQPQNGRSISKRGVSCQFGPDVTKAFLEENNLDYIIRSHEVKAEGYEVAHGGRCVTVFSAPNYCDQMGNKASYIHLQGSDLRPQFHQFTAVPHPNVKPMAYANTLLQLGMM
The depositor's hits bear a star. Hits are enriched below; roughly 2.7% of the tested compounds scored in any of these assays.

`C[N+](C)(C)CCOC(=O)CBr` gave PREPL inhibitor -1, PP1 counter -3, ANO1 block inactive, ANO1 activ inactive and PP5 inh 2.
Screening CCC1(O)CCC2C3CCC4=CC(=O)CCC4C3CCC21CC (stereo unspecified) returned ANO1 activ -4.8*.
COc1ccc2[nH]cc(C3=CCNCC3)c2c1 was read as PREPL inhibitor 51*, PP1 counter -1, ANO1 block inactive and PP5 inh 1.
For Cc1cc(-c2ccccc2)cc(-c2ccccc2)[n+]1CCc1ccccc1 the results were PREPL inhibitor -21, PP1 counter 3, ANO1 block 25*, ANO1 activ inactive and PP5 inh 0.
For COc1cc2c(cc1O)C[C@H]1NCCc3cc4c(c-2c31)OCO4 the results were PREPL inhibitor 7, PP1 counter 4, ANO1 block inactive, ANO1 activ inactive, FID counter 38* and PP5 inh 3.
Screening N#CC(C#N)=NNc1ccc(-n2ccc(C(F)(F)F)n2)cc1 returned PREPL inhibitor 6, PP1 counter 6, ANO1 block 100*, ANO1 activ -4.6*, FID counter -15 and PP5 inh 4.
For CC1=C(N2CC2)C(=O)C(CO)=C(N2CC2)C1=O the results were ANO1 activ inactive.
CC1=CC2/C=C(\C)CCC(O)C(O)/C=C/C(=O)C23C(=O)NC(CC(C)C)C3C1C (stereo unspecified) was read as PREPL inhibitor 28, PP1 counter -4, ANO1 block inactive, ANO1 activ inactive, FID counter -39 and PP5 inh 5.
For COc1ccc(N2C(=O)NC(=O)/C(=C\c3ccc([N+](=O)[O-])s3)C2=O)cc1 the results were PREPL inhibitor 24, PP1 counter 4, ANO1 block inactive, ANO1 activ -6.4*, FID counter -6 and PP5 inh 2.
Screening CCCc1nc2ccc(Br)cc2c(=O)n1-c1ccc([N+](=O)[O-])c(C(F)(F)F)c1 returned PREPL inhibitor 4, PP1 counter 4, ANO1 block 100*, ANO1 activ inactive, FID counter 1 and PP5 inh 3.
For CCCCn1c(O)c(C(CC)=Nc2ccc(OC)cc2OC)c(=O)[nH]c1=O the results were PREPL inhibitor 9, PP1 counter 1, ANO1 block 25*, ANO1 activ inactive, FID counter -8 and PP5 inh 3.
`COC(=O)C1=Nc2ccccc2/C1=C\c1c(O)n(C)c(=O)n(C)c1=O` gave PREPL inhibitor 17, PP1 counter -3, ANO1 block inactive, ANO1 activ inactive, FID counter -7 and PP5 inh 0.
For O=[N+]([O-])/C=C/c1c(Cl)cccc1Cl the results were ANO1 activ inactive.
For COc1cc2c(cc1OC)-c1c3c(cc4c1[C@@H](C2)N(C)CC4)OCO3 the results were PREPL inhibitor 20, PP1 counter 8, ANO1 block inactive, ANO1 activ inactive, FID counter 67* and PP5 inh -5.
Screening COc1cccc(NP2(=O)OCC(C)([N+](=O)[O-])CO2)c1 (stereo unspecified) returned ANO1 activ inactive.
O=c1c2ccccc2nc(-c2ccccc2Cl)n1-c1cccc(O)c1 was read as ANO1 block inactive, ANO1 activ inactive and FID counter -16.
Screening NS(=O)(=O)c1nc[nH]c1[N+](=O)[O-] returned ANO1 activ inactive.
Screening NC(=O)c1cc([N+](=O)[O-])cc([N+](=O)[O-])c1 returned ANO1 activ inactive.
Screening CC(=O)OCC[N+](C)(C)C returned PREPL inhibitor -6, PP1 counter -2, ANO1 block inactive, ANO1 activ -9.6*, FID counter 3 and PP5 inh -1.
O=c1c2ccccc2nc(-c2cccs2)n1-c1ccccc1 was read as PREPL inhibitor -6, PP1 counter -3, ANO1 block inactive, ANO1 activ inactive, FID counter -9 and PP5 inh 3.
For Cc1nc2cc([N+](=O)[O-])ccc2c(=O)n1-c1ccc(Br)cc1 the results were PREPL inhibitor 9, PP1 counter 1, ANO1 block inactive, ANO1 activ -13*, FID counter 2 and PP5 inh -1.
O=C(COc1ccc(Cl)cc1)NCCc1cnc[nH]1 was read as ANO1 block inactive, ANO1 activ inactive and FID counter -4.
Screening Cn1c(O)c(/C=C2\C=Nc3ccccc32)c(=O)n(C)c1=O returned PREPL inhibitor 19, PP1 counter 2, ANO1 block inactive, ANO1 activ -4.8*, FID counter 7 and PP5 inh 5.
Screening O=C1C=CC(=O)C2C1C1(Cl)C(Cl)=C(Cl)C2(Cl)C1(Cl)Cl (stereo unspecified) returned ANO1 activ inactive.
For CCN(CC)S(=O)(=O)c1ccc(NN=C(C#N)C#N)cc1 the results were PREPL inhibitor 10, PP1 counter 3, ANO1 block 100*, ANO1 activ inactive, FID counter -10 and PP5 inh 5.
Screening COc1cc2c(cc1OC)-c1c(OC)c(OC)cc3c1C(C2)N(C)CC3 (stereo unspecified) returned PREPL inhibitor 11, PP1 counter 0, ANO1 block inactive, ANO1 activ inactive, FID counter 24 and PP5 inh 6.
CN1C(=O)C[N+]([O-])=C(c2ccccc2)c2cc(Cl)ccc21 was read as ANO1 activ inactive.
For CCOc1cccc(CNCCc2c(C)[nH]c3ccc(OC(F)(F)F)cc23)c1O the results were PREPL inhibitor 10, PP1 counter 3, ANO1 block 100*, ANO1 activ inactive, FID counter 37 and PP5 inh 4.
NC(N)=N/N=C/c1cn(-c2ccccc2)nc1-c1cccs1 was read as PREPL inhibitor 24, PP1 counter 17*, ANO1 block 100*, ANO1 activ inactive, FID counter 25 and PP5 inh 5.

From PubChem
